Experimental data: PubChem BioAssay (NCATS)
Results filed as inconclusive are left out. Calls of active or inactive are those of the source. Unless noted, calls follow the shape of the dose curve; as a rule, active = well fitted curve in the direction sought with a large enough effect; inconclusive = small, poorly fitted or top-dose-only effect, or another doubt; inactive = no such curve, though single readings can be large; an effect the other way counts as inactive or inconclusive.

Tests used:
[1] = target: Ferritin light chain (Equus caballus) (UniProt P02791); experiment: qHTS Validation Assay for Identification of Novel General Anesthetics (AID 2323); also: series mostly up to about 77 µM
Ferritin light chain (Equus caballus), sequence (P02791 2-175 limits assumed): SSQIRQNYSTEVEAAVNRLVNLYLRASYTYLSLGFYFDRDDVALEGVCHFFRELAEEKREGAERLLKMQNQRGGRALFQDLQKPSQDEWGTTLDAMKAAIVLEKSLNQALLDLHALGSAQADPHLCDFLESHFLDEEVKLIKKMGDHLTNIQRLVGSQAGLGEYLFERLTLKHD
How it was run: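 Normalized fluorescence response, scaled between free 1-AMA and 1-AMA/apoferritin complex, fitted to a four-parameter Hill equation for concentration-effect values. Binding mix: 10 uM horse-spleen apoferritin, 50% saturated 1-AMA in PBS; read 380/535 nm after 10 min.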

[2] = target: ATP-dependent DNA helicase Q1 (Homo sapiens) (UniProt P46063); experiment: qHTS Validation Assay for Inhibitors of RecQ-Like Dna Helicase 1 (RECQ1) (AID 2353)
ATP-dependent DNA helicase Q1 (Homo sapiens), sequence (P46063 whole entry, looked up): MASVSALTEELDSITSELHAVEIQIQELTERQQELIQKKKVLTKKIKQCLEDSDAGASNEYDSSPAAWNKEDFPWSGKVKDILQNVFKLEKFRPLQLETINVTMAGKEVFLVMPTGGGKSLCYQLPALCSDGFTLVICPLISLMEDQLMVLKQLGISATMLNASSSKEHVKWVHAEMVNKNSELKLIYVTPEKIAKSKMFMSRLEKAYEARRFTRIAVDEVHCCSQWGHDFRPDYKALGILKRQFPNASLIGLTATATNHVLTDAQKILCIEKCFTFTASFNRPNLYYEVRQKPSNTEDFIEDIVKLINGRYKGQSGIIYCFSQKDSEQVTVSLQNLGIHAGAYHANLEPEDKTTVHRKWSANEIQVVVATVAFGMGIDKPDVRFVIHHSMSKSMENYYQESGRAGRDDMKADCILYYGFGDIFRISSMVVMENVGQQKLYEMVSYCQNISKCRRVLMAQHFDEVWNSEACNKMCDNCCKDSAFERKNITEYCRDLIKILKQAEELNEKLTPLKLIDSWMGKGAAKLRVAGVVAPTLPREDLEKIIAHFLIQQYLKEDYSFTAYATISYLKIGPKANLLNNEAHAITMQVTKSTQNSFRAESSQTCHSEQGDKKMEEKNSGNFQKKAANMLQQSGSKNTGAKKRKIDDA
How it was run: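 RECQ1T1 50 nM; forked duplex (20 bp + 30-nt ss tails) 200 nM, ATP 2 mM final; pH 8.0, 2 mM MgCl2, 2.5 ug/ml poly(dI-dC); 15 min compound preincubation; discontinuous kinetic read over 2 h at RT.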

[3] = target: RecQ-like DNA helicase BLM (Homo sapiens) (UniProt P54132); experiment: qHTS Validation Assay for Inhibitors of Bloom's syndrome helicase (BLM) (AID 2364)
How it was run: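 BLM 50 nM in 25 mM Tris-HCl pH 8.0, 5 mM NaCl, 2 mM MgCl2, 1 mM DTT, 0.01% Tween-20, 2.5 ug/ml poly(dI-dC); 15 min cpd preinc, RT. Start: 200 nM forked DNA + 2 mM ATP (final). TAMRA read, 2 reads 2 h apart.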

[4] = High Content Imaging Cell-Based qHTS for Inhibitors of the mTORC1 Signaling Pathway in MEF (Tsc2-/-, p53-/-) Cells (AID 2666);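 also: percent of cells scored positive for phospho-rpS6 Ser235/236 immunostaining by imaging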
How it was run: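 Inhibition of rpS6 phosphorylation is measured by immunofluorescence imaging in empty-vector Tsc2-/-, p53-/- mouse embryonic fibroblasts after 24 hrs compound exposure at 37 degree Celsius. Results are reported as % positive cells per well.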

[5] = Validation screen for inhibitors of Lassa infection (AID 463096; calls by dose curve; also: potency is read from the fitted curve at half-maximal effect)
[6] = Validation screen for small molecules that induce DNA re-replication in MCF 10A normal breast cells (AID 463097); also: nearly all actives have a fitted effect of over 60% in size
How it was run: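 Following 48 hr compound incubation (37 C, 5% CO2), MCF 10A cells receive Hoechst for 40 min at 37 C. Nuclei are then scanned (excitation 405 nm, emission 500-530 nm) for total fluorescence intensity.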

[7] = target: Ubiquitin carboxyl-terminal hydrolase 2 (Homo sapiens) (UniProt O75604); experiment: qHTS Validation Assay for Inhibitors of Ubiquitin-specific Protease USP2a Using CHOP2 as the Reporter (AID 463106)
Ubiquitin carboxyl-terminal hydrolase 2 (Homo sapiens), sequence (O75604 whole entry, looked up): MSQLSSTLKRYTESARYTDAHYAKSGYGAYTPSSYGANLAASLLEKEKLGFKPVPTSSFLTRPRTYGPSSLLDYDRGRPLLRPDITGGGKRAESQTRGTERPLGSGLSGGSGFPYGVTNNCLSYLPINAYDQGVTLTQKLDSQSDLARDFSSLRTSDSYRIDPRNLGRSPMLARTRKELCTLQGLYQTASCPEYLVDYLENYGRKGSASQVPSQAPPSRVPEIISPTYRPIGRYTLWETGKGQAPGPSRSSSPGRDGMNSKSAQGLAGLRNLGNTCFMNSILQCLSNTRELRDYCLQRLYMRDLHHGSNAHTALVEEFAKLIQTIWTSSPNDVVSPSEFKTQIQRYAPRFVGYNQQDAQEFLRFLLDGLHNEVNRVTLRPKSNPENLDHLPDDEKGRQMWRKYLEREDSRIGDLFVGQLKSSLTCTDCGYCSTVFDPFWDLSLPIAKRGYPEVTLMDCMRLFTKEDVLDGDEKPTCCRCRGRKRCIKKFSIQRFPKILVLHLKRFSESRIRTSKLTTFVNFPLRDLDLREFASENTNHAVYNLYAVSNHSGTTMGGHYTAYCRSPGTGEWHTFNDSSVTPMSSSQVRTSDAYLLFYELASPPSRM
How it was run: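 Inhibition is expressed relative to NEM as the full-inhibition control, with concentration-response curves classed by fit quality, magnitude and activity. Enzyme (USP2 core, 10nM) meets 25nM Ub-CHOP2 after compound preincubation; readings are taken at 60min.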

[8] = target: DNA polymerase III PolC-type (Bacillus subtilis (strain 168)) (UniProt P13267); experiment: qHTS Validation Assay for the Inhibitors of DNA Replication in Gram-Positive Bacteria (AID 485295); also: potency is read from the fitted curve at half-maximal effect
DNA polymerase III PolC-type (Bacillus subtilis (strain 168)), sequence (P13267 whole entry, looked up): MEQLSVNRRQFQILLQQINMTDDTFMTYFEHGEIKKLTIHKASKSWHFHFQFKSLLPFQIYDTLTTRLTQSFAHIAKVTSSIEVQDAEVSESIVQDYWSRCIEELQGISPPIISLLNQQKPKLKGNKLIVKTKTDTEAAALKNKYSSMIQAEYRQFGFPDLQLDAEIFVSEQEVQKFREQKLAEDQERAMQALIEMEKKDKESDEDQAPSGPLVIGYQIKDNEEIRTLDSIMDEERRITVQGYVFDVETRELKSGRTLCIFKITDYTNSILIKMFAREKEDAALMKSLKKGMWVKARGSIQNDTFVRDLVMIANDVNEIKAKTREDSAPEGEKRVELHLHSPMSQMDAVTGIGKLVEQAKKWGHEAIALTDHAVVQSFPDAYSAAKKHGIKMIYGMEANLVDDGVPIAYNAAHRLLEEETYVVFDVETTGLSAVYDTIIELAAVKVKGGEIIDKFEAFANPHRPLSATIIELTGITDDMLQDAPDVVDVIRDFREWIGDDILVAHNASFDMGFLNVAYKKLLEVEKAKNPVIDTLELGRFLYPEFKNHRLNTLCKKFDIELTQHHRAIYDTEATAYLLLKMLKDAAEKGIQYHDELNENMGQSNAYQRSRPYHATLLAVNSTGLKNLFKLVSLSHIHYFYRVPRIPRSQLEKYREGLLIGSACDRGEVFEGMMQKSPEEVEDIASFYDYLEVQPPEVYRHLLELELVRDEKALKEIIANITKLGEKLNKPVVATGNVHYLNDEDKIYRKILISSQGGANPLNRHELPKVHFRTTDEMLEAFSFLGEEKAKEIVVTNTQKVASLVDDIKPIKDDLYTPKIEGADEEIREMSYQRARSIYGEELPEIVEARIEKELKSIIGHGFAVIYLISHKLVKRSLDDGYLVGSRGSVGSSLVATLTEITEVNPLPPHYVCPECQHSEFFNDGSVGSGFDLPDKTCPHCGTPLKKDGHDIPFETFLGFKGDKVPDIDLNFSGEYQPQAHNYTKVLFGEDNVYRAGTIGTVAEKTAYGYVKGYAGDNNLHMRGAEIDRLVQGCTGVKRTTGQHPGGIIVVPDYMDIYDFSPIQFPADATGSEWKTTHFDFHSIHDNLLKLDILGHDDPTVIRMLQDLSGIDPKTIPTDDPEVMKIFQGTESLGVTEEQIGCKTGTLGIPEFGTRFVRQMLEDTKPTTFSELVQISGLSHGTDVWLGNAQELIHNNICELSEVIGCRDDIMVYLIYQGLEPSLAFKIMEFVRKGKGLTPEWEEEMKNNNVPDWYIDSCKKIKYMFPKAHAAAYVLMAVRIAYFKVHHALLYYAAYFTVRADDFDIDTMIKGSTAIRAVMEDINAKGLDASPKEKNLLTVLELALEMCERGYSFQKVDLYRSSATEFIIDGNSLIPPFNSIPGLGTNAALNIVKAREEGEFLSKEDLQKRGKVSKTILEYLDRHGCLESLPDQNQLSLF
How it was run: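 Inhibition of DNA synthesis by the reconstituted PolC holoenzyme, monitored through PicoGreen staining of dsDNA formed from ssM13Gori, dNTPs and NTPs, with compound preincubation and room-temperature reaction.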

[9] = target: Tumor susceptibility gene 101 protein (Homo sapiens) (UniProt Q99816); experiment: qHTS Validation Assay for Iinhibitors of HIV-1 Budding by Blocking the Interaction of PTAP/TSG101 (AID 485342; calls by dose curve)
Tumor susceptibility gene 101 protein (Homo sapiens), sequence (Q99816 whole entry, looked up, the tested form may be a part): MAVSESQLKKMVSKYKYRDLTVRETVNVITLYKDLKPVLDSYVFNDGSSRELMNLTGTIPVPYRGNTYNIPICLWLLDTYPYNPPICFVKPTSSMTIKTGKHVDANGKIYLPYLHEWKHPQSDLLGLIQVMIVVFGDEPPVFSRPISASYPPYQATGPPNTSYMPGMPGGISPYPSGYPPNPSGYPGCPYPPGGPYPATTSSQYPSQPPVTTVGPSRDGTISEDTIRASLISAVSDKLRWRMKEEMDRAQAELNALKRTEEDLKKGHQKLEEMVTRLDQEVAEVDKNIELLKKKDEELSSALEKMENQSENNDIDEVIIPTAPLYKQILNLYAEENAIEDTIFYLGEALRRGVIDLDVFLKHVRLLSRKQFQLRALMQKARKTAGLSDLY
How it was run: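 Compound wells held the Tsg101 binding domain (10 uM) and a FITC-conjugated PTAP peptide (50 nM) in buffer at pH 7.5 containing 0.15 M NaCl and 0.01% Tween 20; polarization was recorded after 20 min, r.t.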

[10] = target: Beta-2 adrenergic receptor (Homo sapiens) (UniProt P07550); experiment: qHTS validation assay of beta-arrestin-biased ligands of beta2-adrenergic receptor (AID 485366)
Beta-2 adrenergic receptor (Homo sapiens), sequence (P07550 whole entry, looked up): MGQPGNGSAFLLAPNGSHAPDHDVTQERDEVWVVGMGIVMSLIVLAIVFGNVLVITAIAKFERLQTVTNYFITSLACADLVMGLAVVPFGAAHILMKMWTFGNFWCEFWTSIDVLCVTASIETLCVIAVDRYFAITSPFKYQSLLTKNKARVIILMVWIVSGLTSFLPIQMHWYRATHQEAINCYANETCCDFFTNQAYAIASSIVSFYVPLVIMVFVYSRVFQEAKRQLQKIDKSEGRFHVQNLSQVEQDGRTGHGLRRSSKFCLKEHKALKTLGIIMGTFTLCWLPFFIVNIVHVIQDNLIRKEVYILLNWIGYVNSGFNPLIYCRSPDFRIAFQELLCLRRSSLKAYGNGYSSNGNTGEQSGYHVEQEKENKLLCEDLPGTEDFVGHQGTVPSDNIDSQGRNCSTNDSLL
How it was run: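 Agonism was measured as beta-arrestin recruitment to recombinant beta2-AR, releasing tTA to drive luciferase. Cells were exposed for 18 hr at 37 degrees C to a series up to 46 microM. %Activity from corrected luminescence gave concentration-response curves.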

[11] = target: ATP-dependent 6-phosphofructokinase (Trypanosoma brucei brucei) (UniProt O15648); experiment: qHTS Validation Assay to Find Inhibitors of T. brucei phosphofructokinase (AID 485368); also: potency is read from the fitted curve at half-maximal effect
ATP-dependent 6-phosphofructokinase (Trypanosoma brucei brucei), sequence (O15648 whole entry, looked up): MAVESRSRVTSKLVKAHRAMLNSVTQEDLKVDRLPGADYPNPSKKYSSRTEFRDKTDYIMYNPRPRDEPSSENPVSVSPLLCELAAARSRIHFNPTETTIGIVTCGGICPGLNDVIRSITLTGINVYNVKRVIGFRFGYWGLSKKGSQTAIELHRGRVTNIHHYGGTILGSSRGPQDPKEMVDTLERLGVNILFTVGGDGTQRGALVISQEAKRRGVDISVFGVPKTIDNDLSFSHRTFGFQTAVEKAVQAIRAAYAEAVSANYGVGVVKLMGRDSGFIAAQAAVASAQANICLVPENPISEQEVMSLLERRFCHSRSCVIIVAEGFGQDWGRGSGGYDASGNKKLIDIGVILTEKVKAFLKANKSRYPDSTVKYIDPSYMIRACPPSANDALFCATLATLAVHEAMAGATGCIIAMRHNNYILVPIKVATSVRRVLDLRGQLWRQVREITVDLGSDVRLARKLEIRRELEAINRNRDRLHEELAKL
How it was run: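 ADP-Glo luminescence, two-step: residual ATP depleted, then ADP converted to ATP for luciferase. Enzyme 1.25 nM, F6P 0.5 mM, ATP 0.1 mM, pH 8.0 TEA buffer, 45 min RT. Curves fitted and classed by quality and efficacy.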

[12] = Cytometric Cell-Based qHTS for Inhibitors of the mTORC1 Signaling Pathway in MEF (Tsc2-/-, p53-/-) Cells (AID 2660);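 also: Tsc2 and p53 null MEFs carrying empty vector with compound for 24 h; percent of cells above a phospho-rpS6 to PI ratio cutoff in each well; series mostly up to about 38 µM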
How it was run: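 Immunofluorescence qHTS of rpS6 Ser235/236 phosphorylation: MEFs (Tsc2-/-, p53-/-) treated 24 h, 37 C, in DMEM + 10% FBS. Alexa-488 signal normalized to PI count, referenced to rapamycin (7.5 nM) and DMSO; PI cell number recorded for viability.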

[13] = High Content Imaging Cell-Based qHTS for Inhibitors of the mTORC1 Signaling Pathway in MEF Cells (AID 2667); also: potency is read from the fitted curve at half-maximal effect
How it was run: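 Fixed-cell imaging of phospho-S6 (Ser235/236, Alexa-488) after 24 hrs of compound treatment at 37 degree Celsius. Signal was normalized to Hoechst, and thresholds from the highest and lowest wells split cells into % active versus % non-active.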

[14] = Cytometry Cell-Based qHTS for Inhibitors of the mTORC1 Signaling Pathway in MEF cells (AID 2668);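 also: Tsc2-/- p53-/- mouse embryonic fibroblasts stably re-expressing wild-type Tsc2; percent cells positive for phospho-rpS6 Ser235/236 relative to propidium iodide stain; series mostly up to about 38 µM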
How it was run: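 In MEFs grown in DMEM + 10% FBS, a 24 hrs compound exposure preceded imaging of phospho-rpS6 Ser235/236 by laser-scanning cytometry.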

[15] = qHTS Assay for Identification of Small Molecule Inducers of Hypoxia Response (AID 2120; active = well fitted curve in the direction sought with a large enough effect in the signal ratio, with a control signal flat, not every such curve was filed as active; the % refers to the signal ratio)
How it was run: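 Read-out: CCF4 FRET emission ratio 460nm/530nm (excitation 405nm), converted to %Activity, with AC50 fitted across a compound titration. ME-180 cells carried an HRE-driven beta-lactamase reporter; compound exposure 17 h, 37 degrees C.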

[16] = qHTS Validation Assay to Find Inhibitors of Chronic Active B-Cell Receptor Signaling (AID 485345; active = well fitted curve in the direction sought with a large enough effect in the main read-out, with a control signal flat, not every such curve was filed as active)
How it was run: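 TMD8 ABC-DLBCL cells with dox-inducible green luciferase–IκBα fusion and red native luciferase; compounds 46 uM–3 nM, 4 h at 37C with doxycycline in 0.5% FBS IMDM. Green/red ratio normalized to basal and 10 uM MG-132.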

Measured: Potency

Oc1ccc2c3c1O[C@H]1c4[nH]c5ccccc5c4C[C@@]4(O)C(C2)N(CC2CC2)CCC314 (stereo partly specified)
active: [5] 11.2 µM
inactive: [1] | [2] | [3] | [4] | [6] | [7] | [8] | [9] | [10] | [11]

CCNC(=O)[C@H]1O[C@@H](n2cnc3c(N)ncnc32)[C@H](O)[C@@H]1O
inactive: [12] | [4] | [13] | [14] | [7] | [8] | [9] | [10] | [11]

ClC(Cl)(Cl)Cl
inactive: [15]

O=[N+]([O-])/C=C/c1ccc2c(c1)OCO2
inactive: [4] | [7] | [8] | [9] | [10]
active: [13] 2.07 µM

CCCn1c(=O)c2[nH]c(C3CCCC3)nc2n(CCCOC(=O)c2ccc(S(=O)(=O)F)cc2)c1=O
inactive: [2] | [12] | [4] | [13] | [14] | [5] | [7] | [8] | [9] | [10]

CN1CC[C@@]2(C)c3cc(OC(=O)Nc4ccccc4)ccc3N(C)[C@@H]12
inactive: [12] | [4] | [14] | [7] | [8] | [9] | [10]

NC(=O)c1ccc(OCC(O)CN2CC=C(c3ccc(F)cc3)CC2)cc1 (stereo unspecified)
inactive: [1] | [2] | [12] | [4] | [13] | [14] | [5] | [7] | [8] | [9] | [16] | [10] | [11]

Cc1cc([C@@H]2CCCN2C)on1
inactive: [12] | [4] | [14] | [7] | [8] | [9] | [16] | [10]

S=C=S
inactive: [15]

C=CCN1CCc2cccc3c2[C@H]1Cc1ccc(O)c(O)c1-3
inactive: [12] | [4] | [7] | [8] | [9] | [10]

N#C/C(=C/c1ccc(O)c(O)c1)C(N)=S
inactive: [12] | [4] | [14] | [7] | [8] | [9] | [16] | [10]

C=CCN(C1=NCCN1)c1c(Cl)cccc1Cl
inactive: [12] | [4] | [13] | [14] | [7] | [8] | [9] | [16] | [10] | [11]

C[N+]1(C)CCc2cc3c(cc2[C@H]1[C@@H]1OC(=O)c2c1ccc1c2OCO1)OCO3
inactive: [12] | [4] | [13] | [14] | [7] | [8] | [9] | [16] | [10]

O=c1c2ccccc2[se]n1-c1ccccc1
inactive: [1] | [2] | [4] | [13] | [7] | [9] | [10]
active: [8] 4.74 µM | [11] 1.51 µM

N=C(N)c1ccc(CS(=O)(=O)F)cc1
inactive: [12] | [4] | [14] | [7] | [8] | [9] | [16] | [10] | [11]

COc1ccc2c(c1)c(CCN1CCOCC1)c(C)n2C(=O)c1cccc(Cl)c1Cl
inactive: [12] | [4] | [13] | [7] | [8] | [9] | [10] | [11]

N[C@@H](Cn1ccc(=O)[nH]c1=O)C(=O)O
inactive: [12] | [4] | [13] | [14] | [7] | [8] | [9] | [16] | [10] | [11]

CC(=O)OCC1=C(C(=O)O)N2C(=O)[C@@H](NC(=O)CCC[C@@H](N)C(=O)O)[C@H]2SC1
inactive: [12] | [4] | [13] | [14] | [7] | [8] | [9] | [16] | [10]

O=C(O)C(Cl)(Cl)Cl
inactive: [15]

O=[N+]([O-])c1ccccc1
inactive: [15]

CCCN1CCc2cc(O)cc3c2[C@H]1Cc1ccc(O)c(O)c1-3
active: [11] 3.01 µM
inactive: [7] | [8] | [9] | [10]
